From PubChem BioAssay (NCI) come the findings set out here.

A short description of experiment [1]: NCI Yeast Anticancer Drug Screen. Data for the rad50 strain (AID 155).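 Note: 0% = growth of vehicle-only cultures of the same strain.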 The conditions noted are these: S. cerevisiae rad50 strain growth inhibition, active compounds read high. In a few lines:
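Inhibition values express reduced yeast growth in compound-treated cultures relative to vehicle-treated controls.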

Experiment [2] can be described thus: NCI Yeast Anticancer Drug Screen. Data for the mec2-1 strain (AID 157). The conditions noted are these: S. cerevisiae mec2-1 strain, active compounds read high. A digest of the protocol:
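Mutant yeast (mec2-1) grown with compound; growth inhibition relative to vehicle control reported.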

Experiment [3] can be described thus: NCI Yeast Anticancer Drug Screen. Data for the sgs1 mgt1 strain (AID 161).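 Note: 0% = growth of cultures given vehicle only.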 The conditions noted are these: S. cerevisiae sgs1 mgt1 strain, active compounds read high. A digest of the protocol:
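Growth of a repair-deficient yeast mutant was monitored after compound treatment and expressed as inhibition relative to vehicle-treated cultures.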

Experiment [4] in a line: NCI Yeast Anticancer Drug Screen. Data for the cln2 rad14 strain (AID 165).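 Note: 0% = growth equal to vehicle treated cultures.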 The conditions noted are these: S. cerevisiae cln2 rad14 strain, active compounds read high. In a few lines:
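Readout is yeast growth inhibition versus vehicle-treated controls, using a strain with cln2 and rad14 alterations exposed to compound.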

A short description of experiment [5]: NCI Yeast Anticancer Drug Screen. Data for the bub3 strain (AID 167). The conditions noted are these: S. cerevisiae bub3 mutant strain, active compounds read high. A digest of the protocol:
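Steps: expose the mutant yeast strain to compound; grow alongside vehicle-treated cultures; measure growth; express inhibition against the vehicle cultures.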

Experiment [6] in a line: NCI Yeast Anticancer Drug Screen. Data for the mlh1 rad18 strain (AID 175). The conditions noted are these: S. cerevisiae mlh1 rad18 strain growth inhibition, active compounds read high. In a few lines:
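Genetically defined yeast (DNA repair-deficient) exposed to compounds; growth inhibition determined relative to vehicle.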

Setting [7] is: at 5.0 µM (retest, dose inferred, filed as 0.5).
Where [8] appears, read: at 50.0 µM (retest, dose inferred, filed as 5.0).

The structures appear in SMILES notation. Compounds without any hit were thinned out: in the full panel of roughly 79,000, 15% have a hit. A number with no mark means an inactive call. Active and inactive are the calls of the source. Cut-off read from the data, not from the text of the source: active = growth inhibition above about 70%; inactive = the rest.

As for `O=C(C=P(c1ccccc1)(c1ccccc1)c1ccccc1)CC(=S)CC(=O)C=P(c1ccccc1)(c1ccccc1)c1ccccc1`, the growth inhibition in experiment [1] (setting [7]) was 31%; in experiment [1] (setting [8]), 71% (active); in experiment [1] (at 50.0 µM) it was 97.3% (active); in experiment [2] (setting [7]) it was 18%; in experiment [2] (setting [8]) it was 69%; in experiment [2] (at 50.0 µM), 97.8% (active). Moreover, the growth inhibition in experiment [3] (setting [7]) was 24%; in experiment [3] (setting [8]), 85% (active); in experiment [3] (at 50.0 µM) it was 97.8% (active); in experiment [4] (setting [7]), -3%; in experiment [4] (setting [8]), 61%; in experiment [4] (at 50.0 µM), 96.2% (active). Moreover, the growth inhibition in experiment [5] (setting [7]) is 9%; in experiment [5] (setting [8]) it was 88% (active); in experiment [5] (at 50.0 µM), 95.9% (active); in experiment [6] (setting [7]), 8%; in experiment [6] (setting [8]), 77% (active); in experiment [6] (at 50.0 µM) it was 95.2% (active).
Consider `COc1ccc2c(c1)CCC1=C2C=C[P+]1(C)C`, for which the growth inhibition was -4% in experiment [1] (setting [7]); 98% (active) in experiment [1] (setting [8]); 99.5% (active) in experiment [1] (at 50.0 µM); -5% in experiment [2] (setting [7]); 96% (active) in experiment [2] (setting [8]); 99.7% (active) in experiment [2] (at 50.0 µM). For the same compound, the growth inhibition was -1% in experiment [3] (setting [7]); 100% (active) in experiment [3] (setting [8]); 99.7% (active) in experiment [3] (at 50.0 µM); 4% in experiment [4] (setting [7]); 71% (active) in experiment [4] (setting [8]); 94.6% (active) in experiment [4] (at 50.0 µM). In addition, the growth inhibition is -2% in experiment [5] (setting [7]); 97% (active) in experiment [5] (setting [8]); 99.7% (active) in experiment [5] (at 50.0 µM); -2% in experiment [6] (setting [7]); 99% (active) in experiment [6] (setting [8]); 99.5% (active) in experiment [6] (at 50.0 µM).
For `O=C(Nc1c(Cl)cccc1Cl)OCCOc1ccc(Cl)cc1Cl`, the growth inhibition was 44% in experiment [1] (setting [7]); 73% (active) in experiment [1] (setting [8]); 88.5% (active) in experiment [1] (at 50.0 µM); 36% in experiment [2] (setting [7]); 57% in experiment [2] (setting [8]); 90.8% (active) in experiment [2] (at 50.0 µM). The growth inhibition in experiment [3] (setting [7]) was 47%; in experiment [3] (setting [8]), 58%; in experiment [3] (at 50.0 µM), 91.2% (active); in experiment [4] (setting [7]), 34%; in experiment [4] (setting [8]), 61%; in experiment [4] (at 50.0 µM), 88.2% (active). For the same compound, the growth inhibition is 38% in experiment [5] (setting [7]); 71% (active) in experiment [5] (setting [8]); 90.7% (active) in experiment [5] (at 50.0 µM); 55% in experiment [6] (setting [7]); 80% (active) in experiment [6] (setting [8]); 90% (active) in experiment [6] (at 50.0 µM).
Take `CC(=O)Oc1c(Cl)cc(Cl)cc1C(c1cc(Cl)cc(Cl)c1OC(C)=O)C(Cl)(Cl)Cl`: the growth inhibition was 6% in experiment [1] (setting [7]); 31% in experiment [1] (setting [8]); 90.8% (active) in experiment [1] (at 50.0 µM); 2% in experiment [2] (setting [7]); 25% in experiment [2] (setting [8]); 98.3% (active) in experiment [2] (at 50.0 µM). Besides, the growth inhibition in experiment [3] (setting [7]) was -1%; in experiment [3] (setting [8]), -5%; in experiment [3] (at 50.0 µM) it was 83.9% (active); in experiment [4] (setting [7]), -10%; in experiment [4] (setting [8]) it was 2%; in experiment [4] (at 50.0 µM), 82.8% (active). The growth inhibition is -3% in experiment [5] (setting [7]); 20% in experiment [5] (setting [8]); 98.3% (active) in experiment [5] (at 50.0 µM); -2% in experiment [6] (setting [7]); 23% in experiment [6] (setting [8]); 95.5% (active) in experiment [6] (at 50.0 µM).
With `O=C(/C=C\c1ccccc1)N1c2ccccc2CC1c1c[nH]c2ccccc12` (configuration not stated), the growth inhibition in experiment [1] (setting [7]) was -10%; in experiment [1] (setting [8]), 11%; in experiment [1] (at 50.0 µM), 6.35%; in experiment [2] (setting [7]), -1%; in experiment [2] (setting [8]), 17%; in experiment [2] (at 50.0 µM), -1.7%. Also, the growth inhibition is 4% in experiment [3] (setting [7]); 19% in experiment [3] (setting [8]); 10.3% in experiment [3] (at 50.0 µM); -1% in experiment [4] (setting [7]); 1% in experiment [4] (setting [8]); 36.9% in experiment [4] (at 50.0 µM). Further, the growth inhibition in experiment [5] (setting [7]) is 20%; in experiment [5] (setting [8]) it was 41%; in experiment [5] (at 50.0 µM), -2.1%; in experiment [6] (setting [7]), 7%; in experiment [6] (setting [8]) it was 11%; in experiment [6] (at 50.0 µM), 12.2%.
Take `CCN(CC)C(=S)N/N=C/c1cc([N+](=O)[O-])ccc1O`: the growth inhibition is -21% in experiment [1] (setting [7]); 63% in experiment [1] (setting [8]); 37% in experiment [1] (at 50.0 µM); 15% in experiment [2] (setting [7]); 88% (active) in experiment [2] (setting [8]); 79.8% (active) in experiment [2] (at 50.0 µM). For the same compound, the growth inhibition was 36% in experiment [3] (setting [7]); 87% (active) in experiment [3] (setting [8]); 54.4% in experiment [3] (at 50.0 µM); -3% in experiment [4] (setting [7]); 66% in experiment [4] (setting [8]); 59% in experiment [4] (at 50.0 µM). Also, the growth inhibition in experiment [5] (setting [7]) is 16%; in experiment [5] (setting [8]), 76% (active); in experiment [5] (at 50.0 µM), 56.5%; in experiment [6] (setting [7]), 12%; in experiment [6] (setting [8]), 80% (active); in experiment [6] (at 50.0 µM), 14.8%.
With `NC(=O)/C=C/C(=O)c1c(Cl)cccc1Cl`, the growth inhibition in experiment [1] (setting [7]) was 97% (active); in experiment [1] (setting [8]) it was 100% (active); in experiment [1] (at 50.0 µM), 91.1% (active); in experiment [2] (setting [7]), 99% (active); in experiment [2] (setting [8]), 100% (active); in experiment [2] (at 50.0 µM), 92% (active). The growth inhibition in experiment [3] (setting [7]) was 99% (active); in experiment [3] (setting [8]) it was 100% (active); in experiment [3] (at 50.0 µM), 91.7% (active); in experiment [4] (setting [7]), 46%; in experiment [4] (setting [8]), 98% (active); in experiment [4] (at 50.0 µM), 90.3% (active). Also, the growth inhibition in experiment [5] (setting [7]) is 99% (active); in experiment [5] (setting [8]), 100% (active); in experiment [5] (at 50.0 µM), 88.3% (active); in experiment [6] (setting [7]), 100% (active); in experiment [6] (setting [8]), 100% (active); in experiment [6] (at 50.0 µM), 91% (active).
Consider `CC(C)OC(=O)c1ccc(NCC2=CC(=O)C=CC2=O)cc1Cl`, for which the growth inhibition is 53% in experiment [1] (setting [7]); 99% (active) in experiment [1] (setting [8]); 90.7% (active) in experiment [1] (at 50.0 µM); 44% in experiment [2] (setting [7]); 100% (active) in experiment [2] (setting [8]); 92.5% (active) in experiment [2] (at 50.0 µM). Moreover, the growth inhibition in experiment [3] (setting [7]) was 55%; in experiment [3] (setting [8]), 100% (active); in experiment [3] (at 50.0 µM), 91.2% (active); in experiment [4] (setting [7]) it was 61%; in experiment [4] (setting [8]), 100% (active); in experiment [4] (at 50.0 µM), 91.2% (active). Also, the growth inhibition in experiment [5] (setting [7]) is 55%; in experiment [5] (setting [8]) it was 100% (active); in experiment [5] (at 50.0 µM) it was 88.9% (active); in experiment [6] (setting [7]), 46%; in experiment [6] (setting [8]), 99% (active); in experiment [6] (at 50.0 µM), 91.7% (active).
With `CC(C)C(=O)OCC(C)(C)C1OCC(C)(C)C(C(C)C)O1` (configuration not stated), the growth inhibition in experiment [1] (setting [7]) was 11%; in experiment [1] (setting [8]), -9%; in experiment [1] (at 50.0 µM) it was -5.55%; in experiment [2] (setting [7]), 97% (active); in experiment [2] (setting [8]), 5%; in experiment [2] (at 50.0 µM), -3.85%. Further, the growth inhibition in experiment [3] (setting [7]) was 12%; in experiment [3] (setting [8]), 3%; in experiment [3] (at 50.0 µM), -1.55%; in experiment [4] (setting [7]), -19%; in experiment [4] (setting [8]), -6%; in experiment [4] (at 50.0 µM), 9%. Also, the growth inhibition is 98% (active) in experiment [5] (setting [7]); 0% in experiment [5] (setting [8]); 1.15% in experiment [5] (at 50.0 µM); 88% (active) in experiment [6] (setting [7]); -13% in experiment [6] (setting [8]); 4.85% in experiment [6] (at 50.0 µM).
